Screening results: PubChem BioAssay, National Center for Advancing Translational Sciences (NCATS)
TrxR1 substrate: qHTS Assay for Substrates of Mammalian Selenoprotein Thioredoxin Reductase 1 (TrxR1): qHTS; Thioredoxin reductase 1, cytoplasmic (Rattus norvegicus), O89049; purified TrxR1 substrate turnover, NADPH consumption readout; Potency, µM (doses to about 114 µM); 390,000 compounds, 0.01% hits; also: nearly all actives have a fitted effect of over 50% in size
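Rat TrxR1, dispensed at 90 nM, was prereduced with 400 uM NADPH (final) for 5 min at ~22 deg C, then incubated with compound 15 min before 400 uM selenite. A first-read NADPH fluorescence drop versus no-compound background flagged substrates.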
Apoferritin bind: qHTS Assay for Identification of Novel General Anesthetics | 350,000 compounds, 0.074% hits | apoferritin/1-aminoanthracene competitive binding, fluorescence | Ferritin light chain (Equus caballus), P02791 | Potency, µM (doses to about 77.5 µM), usual class: inhibitors | AID 485281, 2010; also: nearly all actives have a fitted effect of over 20% in size
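Apoferritin-based anesthetic binding model; compound displacement of fluorescent 1-AMA measured as endpoint fluorescence after 10 minutes at room temperature, scaled to free-ligand and complex controls.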
IDH1 R132H inh: qHTS for Inhibitors of mutant isocitrate dehydrogenase 1 (IDH1): qHTS; Isocitrate dehydrogenase [NADP] cytoplasmic (Homo sapiens), O75874; IDH1-R132H enzyme, NADPH consumption, diaphorase/resazurin fluorescence; Potency, µM (top dose mostly 76.6 µM), hits mostly inhibitors; 390,000 compounds, 0.093% hits; also: nearly all actives have a fitted effect of over 65% in size
Target sequence (O75874 whole entry R132H, stated change not applied): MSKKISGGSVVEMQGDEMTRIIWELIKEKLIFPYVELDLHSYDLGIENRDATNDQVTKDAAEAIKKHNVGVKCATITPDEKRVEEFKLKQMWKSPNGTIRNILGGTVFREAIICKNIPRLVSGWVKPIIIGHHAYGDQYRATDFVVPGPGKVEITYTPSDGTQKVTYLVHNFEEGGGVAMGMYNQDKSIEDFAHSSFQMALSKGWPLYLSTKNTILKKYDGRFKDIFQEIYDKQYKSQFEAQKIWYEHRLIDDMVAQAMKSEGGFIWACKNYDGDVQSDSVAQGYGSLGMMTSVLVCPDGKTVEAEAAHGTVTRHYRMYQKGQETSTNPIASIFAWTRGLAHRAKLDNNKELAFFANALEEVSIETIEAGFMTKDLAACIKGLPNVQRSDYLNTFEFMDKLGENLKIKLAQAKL
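IDH1-R132H (0.5 ug/mL) preincubated 30 min with compound, then NADPH (0.016 mM) and alpha-KG (2 mM) added; 80 min at RT, pH 7.5. Remaining NADPH coupled via diaphorase/resazurin to fluorescence (540/590 nm); concentration-response curves normalized to no-enzyme control.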
GALK inhibitor: qHTS Assay for Inhibitors of Human Galactokinase (GALK). Purified GALK, Kinase-Glo residual ATP luminescence. Potency, µM (titrated, usually from 57.5 µM), most hits filed as inhibitors. P51570. 270,000 compounds, 0.007% hits
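Human GALK (5 nM) with 35 uM ATP and 100 uM galactose in 20 mM HEPES pH 8.0, 5 mM MgCl2, 60 mM NaCl, 1 mM DTT, 0.01% BSA. After 1 h at room temperature, leftover ATP was read by Kinase-Glo Plus luminescence.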
rTrxR1 inhibitor: qHTS Assay for Inhibitors of Mammalian Selenoprotein Thioredoxin Reductase 1 (TrxR1): qHTS; recombinant rTrxR1, NADPH fluorescence consumption, selenite substrate; AID 588453, 2011; 390,000 compounds, 1% hits; Potency, µM (highest dose often 114 µM), actives largely listed as inhibitors; also: nearly all actives have a fitted effect of over 65% in size
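Rat TrxR1 (90 nM in the dispensed reagent) was pre-reduced with 400 uM NADPH for 5 min at room temperature, then incubated with compound for 15 min. After 400 uM selenite was added, NADPH fluorescence (Ex 340/Em 450 nm) was followed for 8 min.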
PKM2 act: qHTS Assay for Activators of Human Muscle isoform 2 Pyruvate Kinase; Potency, µM (doses to about 57.5 µM), actives largely listed as activators; purified PKM2, Kinase-Glo ATP luminescence, activation; response scale: 0% is enzyme alone, no compound; Pyruvate kinase PKM (Homo sapiens), P14618; 260,000 compounds, 0.34% hits; AID 1631, 2009; also: nearly all actives have a fitted effect of over 55% in size
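Purified hPK-M2 (>95% pure) converted ADP (0.1 mM final) to ATP with 0.5 mM PEP in 50 mM imidazole pH7.2, KCl, MgCl2, Tween 20, BSA; 1 h at room temperature. ATP detected by Kinase-Glo luminescence.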
Numbers stand for hits. A selection: hits, their analogues and other compounds. The true share with any hit is near 1.3%. Calls follow the shape of the dose curve; as a rule, active = well fitted curve in the direction sought with a large enough effect; inconclusive = small, poorly fitted or top-dose-only effect, or another doubt; inactive = no such curve, though single readings can be large; an effect the other way counts as inactive or inconclusive.

COc1ccc(Cn2c(CNS(=O)(=O)c3ccc(Cl)s3)nc3cccnc32)cc1 was read as TrxR1 substrate inactive, Apoferritin bind inactive, IDH1 R132H inh inactive and rTrxR1 inhibitor inactive.
`Cc1ccc(S(=O)(=O)N2CCN(c3nc(-n4cccn4)nc4ccccc34)CC2)cc1` gave TrxR1 substrate inactive and rTrxR1 inhibitor inactive.
For COc1cc(/C=C(/C(=O)c2cccs2)c2nc3ccccc3[nH]2)cc(OC)c1O the results were TrxR1 substrate inactive, Apoferritin bind inactive, IDH1 R132H inh inactive, GALK inhibitor inactive, rTrxR1 inhibitor 56µM and PKM2 act inactive.
For Cc1ccc(C(=O)CCS(=O)(=O)c2ccc(Br)cc2)cc1 the results were TrxR1 substrate inactive, Apoferritin bind inactive, IDH1 R132H inh inactive, GALK inhibitor inactive, rTrxR1 inhibitor 0.5µM and PKM2 act inactive.
`CC(C)(C)c1ccc(Cn2cnc3c(cnn3C(C)(C)C)c2=O)cc1` gave TrxR1 substrate inactive and rTrxR1 inhibitor inactive.
COc1cc2nc(CC(O)c3nc4cc(OC)c(OC)cc4[nH]3)[nH]c2cc1OC (configuration not stated) was read as TrxR1 substrate inactive and rTrxR1 inhibitor inactive.
CCOc1ccc(OCC)c(NC(=O)CCc2nc3cccnc3n2Cc2cccs2)c1 was read as TrxR1 substrate inactive, Apoferritin bind inactive, IDH1 R132H inh inactive and rTrxR1 inhibitor inactive.
CCN(CC)c1ccc(C=Nc2ccc(C)cc2C)c(O)c1 was read as TrxR1 substrate inactive, Apoferritin bind inactive, IDH1 R132H inh inactive, GALK inhibitor inactive, rTrxR1 inhibitor inactive and PKM2 act inactive.
Screening CC(=O)Oc1ccc(N2C(=O)C3C(C2=O)C2C=CC3C23CC3)cc1[N+](=O)[O-] (configuration not stated) returned TrxR1 substrate inactive, Apoferritin bind inactive, IDH1 R132H inh inactive, GALK inhibitor inactive, rTrxR1 inhibitor inactive and PKM2 act inactive.
For CCOC(=O)CCCc1sc(N)nc1-c1[nH]c(=O)[nH]c1C the results were TrxR1 substrate inactive, Apoferritin bind inactive, IDH1 R132H inh inactive, GALK inhibitor inactive, rTrxR1 inhibitor 7.9µM and PKM2 act inactive.
Screening CCOC(=O)c1ccc(N2C(=O)c3[nH]nc(-c4ccc(C)cc4)c3C2c2cccs2)cc1 (configuration not stated) returned TrxR1 substrate inactive, Apoferritin bind inactive, IDH1 R132H inh inactive and rTrxR1 inhibitor inactive.
For O=C(Nc1nccs1)[C@@H]1CC=C[C@@H]2CCN(C3CCCCC3)C(=O)[C@@H]21 the results were TrxR1 substrate inactive and rTrxR1 inhibitor inconclusive.
Screening CCCc1[nH]nc2c1C(Cc1ccccc1)C(C#N)=C(N)O2 (configuration not stated) returned TrxR1 substrate inactive, Apoferritin bind inactive, IDH1 R132H inh inactive, GALK inhibitor inactive, rTrxR1 inhibitor inconclusive and PKM2 act inactive.
Screening Nc1ccc(-c2nc3c(Cl)c(N)ccc3[nH]2)cc1 returned TrxR1 substrate inactive, Apoferritin bind inactive, IDH1 R132H inh inactive, GALK inhibitor inactive, rTrxR1 inhibitor 79µM and PKM2 act inactive.
CC(C)COc1ccc(C(=O)CCN2CCCCC2)cc1 was read as TrxR1 substrate inactive, Apoferritin bind inconclusive, IDH1 R132H inh inactive, GALK inhibitor inactive, rTrxR1 inhibitor 1.4µM and PKM2 act inactive.
Screening Cc1cccc(C(=O)NC2CCN(C(=O)NCc3ccccc3)CC2)c1 returned TrxR1 substrate inactive, Apoferritin bind inactive, IDH1 R132H inh inactive, GALK inhibitor inactive, rTrxR1 inhibitor 25µM and PKM2 act inactive.
